Inconclusive results are not listed. Some structures have more than one record in an assay (separate samples or runs), and their calls can disagree. Activity calls are given as the source filed them. Calls come from the whole dose curve; as a rule, active = well fitted curve in the direction sought with a large enough effect; inconclusive = small, poorly fitted or top-dose-only effect, or another doubt; inactive = no such curve, though single readings can be large; an effect the other way counts as inactive or inconclusive.
Experiments:
[1] = molecular target: Retinaldehyde dehydrogenase 3 (Homo sapiens) (UniProt P47895); test: qHTS for Inhibitors of the Aldehyde Dehydrogenase Family (ALDH1A3) Primary screen (AID 2061315); details: ALDH inhibition qHTS; series mostly up to 56 µM;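 note: plate controls were DMSO vehicle for no effect and reference inhibitor for full effect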
[2] = BET inhibitor-based combinations targeting novel dependencies in MECOM-rearranged (r) AML: SET-2 cell line (AID 2202231); details: SET-2 AML cells viability, CellTiter-Glo luminescence, 48 h; viability: stronger effect = lower value, concentration not given here; note: nearly all actives have a fitted effect of over 35% in size; note: potency is the fitted concentration of half-maximal effect;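 for viability: plate controls were DMSO treated cells for no effect and wells without cells for full effect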
How it was run: (§1)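 500 cells/well; 11-pt dose curve; 48 h, standard incubator; CellTiter-Glo luminescence after 15 min RT; DMSO/empty-well normalization; AUC plus Z-AUC (mean-centered within each line).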

[3] = BET inhibitor-based combinations targeting novel dependencies in MECOM-rearranged (r) AML: OCI-AML3 cell line (AID 2202232); details: CellTiter-Glo luminescence, 48 h; Potency: OCI-AML3 viability; series mostly up to 46 µM; note: nearly all actives have a fitted effect of over 35% in size; note: potency is the fitted concentration of half-maximal effect
How it was run: as §1

[4] = BET inhibitor-based combinations targeting novel dependencies in MECOM-rearranged (r) AML: MV-4-11 cell line (AID 2202233); details: MV-4-11 AML viability, CellTiter-Glo luminescence, 48 h; series mostly up to 46 µM; note: nearly all actives have a fitted effect of over 45% in size; note: potency is the fitted concentration of half-maximal effect
How it was run: (§2)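 Cells were plated at 500 per well and exposed to each drug across an 11-point dose range for 48 hr at standard incubator conditions. Viability was read by CellTiter-Glo luminescence, and activity was expressed as AUC and per-cell-line Z-transformed AUC.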

[5] = BET inhibitor-based combinations targeting novel dependencies in MECOM-rearranged (r) AML: HNT-34 cell line (AID 2202234); details: HNT-34 AML viability, CellTiter-Glo luminescence, 48 h; series mostly up to 46 µM; note: nearly all actives have a fitted effect of over 35% in size; note: potency is the fitted concentration of half-maximal effect
How it was run: as §2

[6] = BET inhibitor-based combinations targeting novel dependencies in MECOM-rearranged (r) AML: UCSD-AML1 cell line (AID 2202235); details: UCSD-AML1 AML cells viability, CellTiter-Glo, 48 h; series mostly up to 46 µM; note: nearly all actives have a fitted effect of over 40% in size; note: potency is the fitted concentration of half-maximal effect
How it was run: as §2

[7] = molecular target: Aldehyde dehydrogenase 1A1 (Homo sapiens) (UniProt P00352); test: qHTS for Inhibitors of the Aldehyde Dehydrogenase Family (ALDH1A1) Confirmatory screens (AID 2061316); details: ALDH inhibition qHTS; series mostly up to 47.3 µM; note: potency is the fitted concentration of half-maximal effect; nearly all actives have a fitted effect of over 65% in size
[8] = BET inhibitor-based combinations targeting novel dependencies in MECOM-rearranged (r) AML: AML-191 cell line (AID 2202236; note: nearly all actives have a fitted effect of over 35% in size; note: potency is the fitted concentration of half-maximal effect); details: AML-191 viability, CellTiter-Glo luminescence, 48 h; series mostly up to 46 µM
How it was run: as §1

[9] = BET inhibitor-based combinations targeting novel dependencies in MECOM-rearranged (r) AML: AML-194 cell line (AID 2202237;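 note: plate controls were vehicle wells for no effect and wells without cells for full effect; nearly all actives have a fitted effect of over 40% in size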); details: AML-194 (MECOM-r AML) viability, CellTiter-Glo, 48 h; series mostly up to 46 µM
How it was run: as §1

CN1CCN(c2cccc(Nc3nn4c(=O)c5ccc(Br)cc5nc4s3)c2)CC1
Potency [1]: inactive

C=CC(=O)Nc1cc2c(Nc3ccc(F)c(Cl)c3)ncnc2cc1C#CC(C)(C)N1CCN(C)CC1
Potency [2]: 5.9 µM (active)
Potency [3]: 2.63 µM (active)
Potency [4]: 0.742 µM (active)
Potency [5]: 3.72 µM (active)
Potency [6]: 4170 nM (active)

CC(=O)[C@]1(N)Cc2c(O)c3c(c(O)c2[C@@H](O[C@H]2C[C@H](O)[C@H](O)CO2)C1)C(=O)c1ccccc1C3=O
viability [2]: 106% (inactive)
Potency [3]: 8.33 µM (active)

CN1CCN(c2ccc(Nc3ncc4cc(C#N)c(=O)n(C5CCCC5)c4n3)cc2)CC1
Potency [2]: 1.18 µM (active)
Potency [3]: 0.105 µM (active)
Potency [4]: 0.186 µM (active)

CC1Oc2cc(cnc2N)-c2c(nn(C)c2C#N)CN(C)C(=O)c2ccc(F)cc21 (centres undefined)
viability [2]: 105% (inactive)

CONC(=O)c1ccccc1Nc1cc(Nc2cc(C)nn2C(C)C)ncc1Cl
viability [2]: 86.2% (inactive)

Cc1[nH]c(/C=C2\C(=O)Nc3ccccc32)c(C)c1CCC(=O)O
viability [2]: 83.1% (inactive)
Potency [3]: 20.9 µM (active)
Potency [4]: 13.2 µM (active)

CCOC(=O)C1=CCCCC1S(=O)(=O)Nc1ccc(F)cc1Cl (centres undefined)
Potency [2]: 20.9 µM (active)

CN(C)c1ccc(-c2nc3ncc(Cl)c(N4CCN(CC(=O)Nc5nccs5)CC4)c3[nH]2)cc1
Potency [1]: inactive
viability [2]: 105% (inactive)
Potency [3]: 1.62 µM (active)
Potency [4]: 0.723 µM (active)

N#C/C(=C\c1ccc(O)c(O)c1)C(=O)NCc1ccccc1
Potency [2]: 14.8 µM (active)
Potency [3]: 5.9 µM (active)
Potency [4]: 14.8 µM (active)

N#Cc1cc2cc(CN3CCC(Nc4ncnc5sc(CC(F)(F)F)cc45)CC3)c(O)cc2n1Cc1cn[nH]c1
Potency [2]: 23.5 µM (active)
Potency [3]: 18.6 µM (active)
Potency [4]: 5.9 µM (active)
Potency [5]: 23.5 µM (active)

Cc1ccc([S+](=O)([O-])Nc2nn3c(=O)c4ccccc4nc3s2)cc1C
Potency [1]: inactive
Potency [7]: 12.7 µM (active)

O=C(NOCCO)c1cc(CN2OCCCC2=O)c(F)c(F)c1Nc1ccc(I)cc1F
viability [2]: 70.8% (inactive)

COc1cc2c(cc1O)CCN[C@]21CS[C@@H]2c3c(OC(C)=O)c(C)c4c(c3[C@H](COC1=O)N1[C@@H]2[C@H]2c3c(cc(C)c(OC)c3O)C[C@@H]([C@@H]1O)N2C)OCO4
Potency [2]: 0.0096 µM (active)
Potency [3]: 0.0096 µM (active)
Potency [4]: 0.0043 µM (active)
Potency [5]: 0.0085 µM (active)
Potency [6]: 9.6 nM (active)
Potency [8]: 0.0096 µM (active)

Cc1nc2ccc(CN(C)c3ccc(C(=O)N[C@@H](CCC(=O)O)C(=O)O)s3)cc2c(=O)[nH]1
Potency [2]: 0.0468 µM (active)
Potency [3]: 0.0468 µM (active)
Potency [4]: 0.0468 µM (active)
Potency [5]: inactive
Potency [6]: 46.8 nM (active)

Cn1cc(/C=C2\C(=O)Nc3cccnc32)c2ccccc21
viability [2]: 86.8% (inactive)

Cc1ccnc(N(C)C(=S)N2CCN(c3cccc(C(F)(F)F)c3)CC2)c1
Potency [7]: 11.3 µM (active)

CNC(=O)Cn1cc(-c2ccc3c(c2)C(F)CC32NC(=O)N(CC(=O)N(Cc3ccc(F)cc3)[C@@H](C)C(F)(F)F)C2=O)cn1 (some centres undefined)
Potency [2]: 3.72 µM (active)
viability [2]: 103% (inactive)
Potency [4]: 11.8 µM (active)
Potency [5]: 0.0742 µM (active)
Potency [6]: 118 nM (active) and inactive
Potency [8]: inactive
Potency [9]: inactive

COc1ccc2c(c1)CCc1sc(NC(=O)c3ccc(Br)cc3)nc1-2
Potency [7]: 10.2 µM (active)

CCC(=O)NC[C@H](Cc1ccc(OCCc2nc(-c3ccccc3)oc2C)cc1)N/C(C)=C\C(=O)c1ccc(C(F)(F)F)cc1
viability [2]: 111% (inactive)
Potency [3]: 20.9 µM (active)

C[N+](C)(C)CC(=O)O
viability [2]: 112% (inactive)
Potency [3]: inactive
Potency [4]: inactive
Potency [5]: inactive
Potency [6]: inactive
Potency [8]: inactive

Nc1nccn2c(C3CCC(C(=O)O)CC3)nc(-c3cc4cccc(Cl)c4[nH]3)c12 (centres undefined)
Potency [1]: inactive
Potency [2]: 7.42 µM (active)
Potency [4]: 2.35 µM (active)
Potency [5]: 1.48 µM (active)
Potency [6]: 1050 nM (active)

COc1ccc(-c2nc(N3CCOCC3)c3sc(CN(C)c4ncc(C(=O)NO)cn4)cc3n2)cn1
Potency [2]: 0.0295 µM (active)
Potency [3]: 0.0332 µM (active)
Potency [4]: 0.0235 µM (active)
Potency [5]: 0.0417 µM (active)
Potency [6]: 29.5 nM (active)
Potency [8]: 0.0468 µM (active)

C=CC(=O)N1CCC(CNc2ncnc(N)c2-c2ccc(Oc3ccccc3)cc2)CC1
viability [2]: 101% (inactive)
Potency [3]: 16.6 µM (active)
Potency [4]: 13.2 µM (active)

C[C@H]1COCCN1c1cc(C2(S(=O)(=O)C3CC3)CC2)nc(-c2ccc(NC(=S)NCCO)cc2)n1
Potency [2]: 0.417 µM (active)
Potency [3]: 0.833 µM (active)
Potency [4]: 0.0934 µM (active)
Potency [5]: 0.105 µM (active)
Potency [6]: 10.5 nM (active)

Reference: PubChem BioAssay (NCATS)
